Measurements reported in PubChem BioAssay AID652154 (Broad Institute, 2013).
Hit rate of the full screen: of about 360,000 compounds, about 4,200 (1.2%) were called active.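 Rule for the calls: active = mean replicate inhibition at least 60% with every replicate also reaching 60%; inconclusive = only one of the two criteria is met; inactive = mean below 60% and not all replicates reaching 60%.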 For the sample, actives were picked, then their nearest neighbours and some compounds at random.

Assay: PAX8 transcriptional activity inhibition in RMG-I – RMG-I cells, luciferase, single concentration, primary screen (AID 652154);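 note: luciferase light reporting Pax8 driven TPO promoter activity; plate controls were median of neutral control wells for no effect and mitoxantrone controls for full effect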
Settings: RMG-I TPO-luciferase reporter, SteadyGlo, 24 h; at 12.6 µM; hits give high values

| SMILES | inhibition |
| --- | --- |
| N#Cc1c(NC(=O)C2CC(Cl)=CCC2C(=O)O)sc2c1CCCCC2 (configuration not stated) | -9.86% (inactive) |
| C[C@@H]1CCCCO[C@H](CN(C)Cc2ccccc2)[C@H](C)CN([C@@H](C)CO)C(=O)c2cc(NC(=O)Nc3cccc4ccccc34)ccc2O1 | 21% (inactive) |
| C[C@H]1CCCCO[C@H](CN(C)C(=O)NC2CCCCC2)[C@@H](C)CN([C@@H](C)CO)C(=O)c2cc(NC(=O)Nc3ccc4c(c3)OCO4)ccc2O1 | 66.1% (active) |
| Cc1sc2ccccc2c1CNC[C@H]1O[C@@H](n2ccc(=O)[nH]c2=O)[C@H](O)[C@@H]1O | 3.61% (inactive) |
| C[C@@H]1CN([C@@H](C)CO)C(=O)c2cc(NC(=O)NC3CCCCC3)ccc2O[C@@H](C)CCCCO[C@H]1CN(C)Cc1ccccc1 | -10.1% (inactive) |
| Cc1ccc(S(=O)(=O)Nc2ccc3c(c2)CC(=O)N([C@H](C)CO)C[C@@H](C)[C@H](CN(C)Cc2ccc(C(F)(F)F)cc2)O3)cc1 | 70.8% (active) |
| CC(C)c1cn(CC[C@@H]2CC[C@@H](NC(=O)C3CCC3)[C@@H](CO)O2)nn1 | 2.99% (inactive) |
| C[C@H]1CN([C@@H](C)CO)S(=O)(=O)c2ccc(C3=CCCC3)cc2O[C@H]1CN(C)C(=O)Nc1ccc2c(c1)OCO2 | 19.4% (inactive) |
| COc1cccc(-c2cnc3c(c2)C(=O)N([C@H](C)CO)C[C@H](C)[C@@H](CN(C)Cc2ccc(C(=O)O)cc2)O3)c1 | 9.85% (inactive) |
| COc1ccc(S(=O)(=O)N(C)C[C@H]2Oc3c(NC(=O)C4CCOCC4)cccc3C(=O)N([C@@H](C)CO)C[C@@H]2C)cc1 | -8.86% (inactive) |
| Cc1ccc(C)c(OCC(=O)N2CCN(C(=O)c3ccco3)CC2)c1 | 64.3% (active) |
| C[C@@H]1CCCCO[C@@H](CN(C)Cc2ccc(C(=O)O)cc2)[C@@H](C)CN([C@@H](C)CO)C(=O)c2cc(NC(=O)Nc3ccc(C(F)(F)F)cc3)ccc2O1 | -6.61% (inactive) |
| C[C@@H]1CN([C@H](C)CO)C(=O)Cc2cc(NC(=O)Nc3ccc4c(c3)OCO4)ccc2O[C@H]1CN(C)Cc1ccc(C(F)(F)F)cc1 | 13.6% (inactive) |
| Cc1ccc(S(=O)(=O)N[C@H]2CC[C@H](CC(=O)NCc3ccccc3F)O[C@@H]2CO)cc1 | 3.28% (inactive) |
| CO[C@@H]1CC[C@H]2CCOc3c(C#N)cccc3C(=O)N(C)C[C@@H](OC)[C@H](C)C(=O)N(C)C[C@@H]1O2 | -5.56% (inactive) |
| CC[C@]1(O)CC2CN(CCc3c([nH]c4ccccc34)[C@@](C(=O)OC)(c3cc4c(cc3OC)N(C=O)[C@H]3[C@@](O)(C(=O)OC)[C@H](OC(C)=O)[C@]5(CC)C=CCN6CC[C@]43[C@@H]65)C2)C1 (some centres not stated) | 82% (active) |
| COCC(=O)Nc1ccc2c(c1)C(=O)N(C)C[C@@H](OC)[C@H](C)CN(C(=O)c1ccccn1)[C@@H](C)CO2 | 2.92% (inactive) |
| CC(=O)N(C)C[C@@H]1Oc2cc(-c3cccnc3)ccc2S(=O)(=O)N([C@H](C)CO)C[C@H]1C | -6.51% (inactive) |
| COc1ccccc1NC(=O)N1C[C@H]2[C@@H](c3ccccc31)[C@@H](CO)N2C(=O)C1CCCC1 | 14.9% (inactive) |
| Cc1cc(C(=O)Nc2cccc3c2O[C@@H](CN(C)C(=O)Nc2ccc(F)cc2)[C@H](C)CN([C@@H](C)CO)C3=O)n(C)n1 | 7.05% (inactive) |
| O=C(Nc1ccccc1)Nc1ccc2c(c1)[C@@H]1C[C@@H](CC(=O)N3CCCCC3)O[C@H](CO)[C@@H]1O2 | -0.47% (inactive) |
| C[C@@H]1CN([C@H](C)CO)C(=O)c2cc(NS(=O)(=O)c3cn(C)cn3)ccc2O[C@H]1CN(C)S(=O)(=O)c1ccc(Cl)cc1 | 1.32% (inactive) |
